# Results from PubChem BioAssay (EPA / NIEHS).
# Results filed as inconclusive are left out. Calls of active or inactive are those of the source. The calls were made as follows, unless noted: active = hit-call score of the fitted dose curve at least 0.9, where 1 is the maximum; inactive = score below 0.9.
# Experiments:
# [1] = target: Ratio of Nucleoli Translocation and Cytoplasm, AR (gene 367) (UniProt P10275); assay: UPITT_HCI_U2OS_AR_TIF2_Nucleoli_Cytoplasm_Ratio_Antagonist: University of Pittsburgh U2OS Androgen Receptor-Transcriptional Intermediary Factor 2 (AR-TIF2) Antagonism High Content Imaging Assay for Ratio of Nucleoli Translocation and Cytoplasm (AID 2283999; active = hit-call score of the fitted dose curve at least 0.9, where 1 is the maximum;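 also: antagonists lower the DHT-driven ratio of nucleolar to cytoplasmic red signal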)
# Chain of Ratio of Nucleoli Translocation and Cytoplasm, AR (gene 367) (P10275 whole entry, looked up): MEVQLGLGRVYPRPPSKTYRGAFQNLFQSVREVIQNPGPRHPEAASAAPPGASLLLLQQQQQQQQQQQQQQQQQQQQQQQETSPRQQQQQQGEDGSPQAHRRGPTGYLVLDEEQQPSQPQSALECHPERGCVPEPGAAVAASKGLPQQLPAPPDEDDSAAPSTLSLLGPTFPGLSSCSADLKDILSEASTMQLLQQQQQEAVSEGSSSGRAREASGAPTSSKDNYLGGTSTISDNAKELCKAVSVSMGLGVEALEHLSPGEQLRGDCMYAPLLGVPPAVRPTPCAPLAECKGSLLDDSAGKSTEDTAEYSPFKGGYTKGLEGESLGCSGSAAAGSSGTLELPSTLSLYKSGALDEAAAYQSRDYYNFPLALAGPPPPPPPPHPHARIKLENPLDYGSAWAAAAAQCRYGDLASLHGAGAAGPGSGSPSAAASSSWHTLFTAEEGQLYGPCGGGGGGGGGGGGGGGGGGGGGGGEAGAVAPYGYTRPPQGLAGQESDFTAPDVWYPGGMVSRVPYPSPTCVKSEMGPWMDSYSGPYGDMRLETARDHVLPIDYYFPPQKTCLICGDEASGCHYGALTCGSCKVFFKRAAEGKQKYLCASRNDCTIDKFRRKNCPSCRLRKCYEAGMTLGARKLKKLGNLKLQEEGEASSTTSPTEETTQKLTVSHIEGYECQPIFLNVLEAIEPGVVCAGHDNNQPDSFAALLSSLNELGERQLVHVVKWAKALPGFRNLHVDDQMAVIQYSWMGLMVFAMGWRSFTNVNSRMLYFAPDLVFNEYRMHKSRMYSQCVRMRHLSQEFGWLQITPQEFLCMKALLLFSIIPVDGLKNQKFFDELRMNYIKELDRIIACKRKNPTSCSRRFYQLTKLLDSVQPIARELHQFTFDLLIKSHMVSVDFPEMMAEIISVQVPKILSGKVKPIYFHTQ
# Outline: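 High-content imaging of red fluorescence ratio, nucleoli versus cytoplasm, in U2OS expressing AR-RFP and TIF2-GFP, fitted relative to DHT. Compounds tested once at 20 uM final, then 0.195 to 50 uM final in serial dilution.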
# [2] = CCTE_Harrill_HTTr_Viability_MCF7: CCTE's 6-hour Cell Viability Assessment for the High-Throughput Transcriptomics (HTTr) Platform, in MCF-7 cells cultured in DMEM + 10% fetal bovine serum, Harrill Lab (AID 2284010)
# Outline: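 Propidium iodide exclusion, imaged by high-content analysis, gauged viability after a six-hour exposure across eight concentrations. Cells were MCF-7 grown in DMEM with 10% fetal bovine serum; fits run in both directions against DMSO.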
# [3] = CCTE_Harrill_HTTr_Apoptosis_MCF7: CCTE's 6-hour Apoptosis Assessment for the High-Throughput Transcriptomics (HTTr) Platform, in MCF-7 cells cultured in DMEM + 10% fetal bovine serum, Harrill Lab (AID 2284011)
# Outline: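 MCF-7 cells in DMEM + 10% fetal bovine serum were exposed to chemicals for 6 hours over an eight-point dilution series. Caspase-3/7 activation was imaged by high content imaging with CellEvent Caspase 3/7 Green; bidirectional fitting used DMSO as baseline.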
# [4] = CCTE_Harrill_HTTr_CellCount_MCF7: CCTE's Cell Proliferation Assessment for the High-Throughput Transcriptomics (HTTr) Platform, Harrill Lab (AID 2284012; active = hit-call score of the fitted dose curve at least 0.9, where 1 is the maximum;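 also: cells exposed to compound for six hours; intended direction is loss of nuclei count meaning fewer cells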)
# Outline: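 Cell count from high-content imaging of Hoechst-labeled nuclei serves as viability/growth readout. Chemicals were applied to MCF-7 cells in eight concentrations for six hours, with fitting in both directions relative to DMSO.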
# [5] = CCTE_Shafer_MEA_acute_spike_number: CCTE's Neural Acute Assay for Total Number of Spikes, Shafer Lab (AID 2284008);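 as to AC50: curve fitted for decrease in spike count so AC50 reflects inhibitors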
# Outline: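 Primary rat cortical neurons on 16-electrode MEA wells; on DIV 13 or 15, 40-min baseline then 40-min recording with compound (0.03-40 uM) at 37 C. Spikes detected at 8x rms noise; percent change versus baseline, DMSO as negative control.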
# [6] = CCTE_Shafer_MEA_acute_firing_rate_mean: CCTE's Neural Acute Assay for Mean Firing Rate, Shafer Lab (AID 2284009);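 also: analyzed for loss of signal so actives lower firing rate relative to DMSO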
# Outline: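 Rat cortical neuron cultures matured to DIV 13 or 15, equilibrated 20 min at 37 C, then recorded 40 min for baseline. Compound (0.03-40 uM) added and a further 40 min recorded; percent change in mean firing rate calculated per well.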
# [7] = CCTE_Simmons_MITO_basal_resp_rate: CCTE's HepG2 Seahorse XF Respirometric Screening Assay at Basal Respiratory State, Simmons Lab (AID 2284001); conditions: actives raise or lower the signal
# Outline: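 Basal-phase OCR of HepG2 cells on a Seahorse XF96, analysed by bidirectional fit relative to DMSO vehicle; chemicals at 7 concentrations, 125 nM–100 uM final; three biological replicates; fenpyroximate and 2,4-dinitrophenol positive controls.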
# [8] = CCTE_Simmons_MITO_max_resp_rate: CCTE's HepG2 Seahorse XF Respirometric Screening Assay at Maximal Respiratory State [uncoupled], Simmons Lab (AID 2284002); conditions: actives raise or lower the signal
# Experimental: CCTE_Simmons_MITO is cell-based, respirometric assay using HepG2 cells and a Seahorse XF Analyzer to measure oxygen consumption rates over four temporal phases spanning a total of 72 minutes: pre-injection (pre-treatment), basal (following test compound injection), maximal (following FCCP uncoupler injection), and inhibited (following rotenone/antimycin A injection)CCTE_Simmons_MITO_max_resp_rate is one of 4 assay components calculated from the CCTE_Simmons_MITO assay. It is designed to make measurements of maximal respiration using a form of respirometric reporter, as detected with […] signals by Seahorse XF96 technology. Data from the assay component CCTE_Simmons_MITO_max_resp_rate was analyzed at the endpoint, CCTE_Simmons_MITO_max_resp_rate_OCR, with bidirectional fitting relative to DMSO as the negative control and baseline of activity. Using a type of respirometric reporter, measures of maximal respiration for gain or loss-of-signal activity can be used to understand cellular oxygen consumption as it relates to cellular respiration. To generalize the intended target to other relatable targets, this assay endpoint is annotated to the mitochondria intended target family, where the subfamily is respiration.
# Test chemicals were administered as a titrated series of 7 concentrations from 125 nM up to 100 uM [final] prior to kinetic endpoint detection at 6 minute intervals [3 min mix followed by 3 minutes measure] for 72 minutes. Three biological replicates of technical singles were run for every chemical concentration tested. Dimethylsulfoxide [DMSO] was used as the vehicle control. The electron transport chain inhibitor fenpyroximate was used as the positive control for decreased basal respiration and was administered as a titrated series of 6 concentrations from 250 nM up to 2.75 uM [final] with technical triplicates for the top concentration only. […]
# [9] = CCTE_Simmons_MITO_inhib_resp_rate: CCTE's HepG2 Seahorse XF Respirometric Screening Assay at Inhibited Respiratory State [full ETC block], Simmons Lab (AID 2284006); conditions: actives raise or lower the signal
# Outline: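 This endpoint is the respiration rate remaining after rotenone/antimycin A block, in HepG2 cells on a Seahorse XF96. Chemicals spanned 125 nM–100 uM final, in three biological replicates. OCR was read every 6 minutes for 72 minutes and compared with DMSO vehicle.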
# [10] = CCTE_Simmons_MITO_viability: CellTiter-Glo Viability Assessment for CCTE's HepG2 Seahorse XF Respirometric Screening Assay [post-hoc], Simmons Lab (AID 2284007; active = hit-call score of the fitted dose curve at least 0.9, where 1 is the maximum)
# Outline: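 Luciferase-coupled ATP read-out after the Seahorse run: HepG2 cells treated 90 minutes with test chemical, 7-point series of 125 nM–100 uM final, in triplicate biological runs. Vehicle DMSO; dichlone as positive control over 8 concentrations.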
smiles,measurement,setting,value
CC(=Cc1ccccc1)[N+](=O)[O-],AC50,[1],845 nM (active)
COCCl,outcome,[1],inactive
same,outcome,[2],inactive
same,outcome,[3],inactive
same,outcome,[4],inactive
CC1(C)[C@H](C(=O)O[C@H](C#N)c2cccc(Oc3ccccc3)c2)[C@@H]1/C=C(\Cl)C(F)(F)F,AC50,[5],1180 nM (active)
same,AC50,[6],1180 nM (active)
same,outcome,[2],inactive
same,outcome,[3],inactive
same,outcome,[4],inactive
O=C(O)C1(c2ccc3c(c2)OC[C@H](Cc2ccc(-c4ccccc4)cc2)[C@H]3O)CCCC1,AC50,[7],5210 nM (active)
same,AC50,[8],8480 nM (active)
same,outcome,[9],inactive
same,outcome,[10],inactive
same,outcome,[2],inactive
same,outcome,[3],inactive
same,outcome,[4],inactive
OCCCCO,outcome,[5],inactive
same,outcome,[6],inactive
same,outcome,[2],inactive
same,outcome,[3],inactive
Oc1c(Cl)cc(Cl)cc1Cl,AC50,[7],77000 nM (active)
same,outcome,[8],inactive
same,outcome,[9],inactive
same,outcome,[10],inactive
same,outcome,[2],inactive
same,outcome,[3],inactive
same,outcome,[4],inactive
Oc1ccc(Cc2ccc(O)cc2)cc1,AC50,[5],4.54 nM (active)
same,AC50,[6],3.77 nM (active)
same,outcome,[2],inactive
same,outcome,[3],inactive
same,outcome,[4],inactive
O=S1(=O)OC(c2cc(Br)c(O)c(Br)c2)(c2cc(Br)c(O)c(Br)c2)c2ccccc21,outcome,[1],inactive
same,outcome,[2],inactive
same,outcome,[3],inactive
same,outcome,[4],inactive
N#CCC#N,outcome,[1],inactive
same,outcome,[2],inactive
same,outcome,[3],inactive
same,outcome,[4],inactive
Oc1cc(Cl)c(Cl)cc1Cl,AC50,[8],75400 nM (active)
same,outcome,[9],inactive
same,outcome,[10],inactive
same,AC50,[5],36300 nM (active)
same,AC50,[6],34200 nM (active)
same,outcome,[2],inactive
same,outcome,[3],inactive
same,outcome,[4],inactive
CC(C)[C@@H](Nc1ccc(C(F)(F)F)cc1Cl)C(=O)OC(C#N)c1cccc(Oc2ccccc2)c1 (some centres not stated),AC50,[5],936 nM (active)
same,AC50,[6],1250 nM (active)
same,outcome,[2],inactive
same,outcome,[3],inactive
Cc1cc(C(F)(C(F)(F)F)C(F)(F)F)ccc1NC(=O)c1cccc(I)c1C(=O)NC(C)(C)CS(C)(=O)=O,AC50,[5],1680 nM (active)
same,AC50,[6],1680 nM (active)
same,outcome,[2],inactive
same,outcome,[3],inactive
